Assay results reported in PubChem BioAssay (EPA / NIEHS).
Where “and” joins values, the source holds several entries; their conditions need not be identical. Identical values can stand only once. Results filed as inconclusive are left out. The source holds several records for some structures; these can differ, active in one and inactive in another. Calls of active or inactive are those of the source. The calls were made as follows, unless noted: active = hit-call score of the fitted dose curve at least 0.9, where 1 is the maximum; inactive = score below 0.9.

Columns and labels:
[1] = target: Glucocorticoid receptor (Homo sapiens) (UniProt P04150); experiment: ATG_GR_TRANS: Attagene TRANS-FACTORIAL HepG2 Assay for human Glucocorticoid Receptor (GR) (AID 2282978; active = hit-call score of the fitted dose curve at least 0.9, where 1 is the maximum;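 also: activators score as hits since higher reporter transcript over DMSO is fitted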); settings: HepG2 Attagene TRANS GR reporter, mRNA transcription
Procedure, shortened: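 HepG2 cells transiently transfected with multiplexed reporter units in which chimeric NR-GAL4 proteins drive GAL4-UAS reporters; 24 h compound exposure. Reporter mRNA measured by RT-PCR, 6-FAM labelling, HpaI digestion and capillary electrophoresis; gain-of-signal fitted versus DMSO.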

[2] = target: Bile acid receptor (Homo sapiens) (UniProt Q96RI1); experiment: ATG_FXR_TRANS: Attagene TRANS-FACTORIAL HepG2 Assay for Farnesoid X Receptor (FXR) (AID 2282979; active = hit-call score of the fitted dose curve at least 0.9, where 1 is the maximum;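 also: hits raise reporter mRNA above DMSO so AC50 marks FXR activation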); settings: HepG2 Attagene TRANS FXR-GAL4 reporter transcription
Procedure, shortened: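 Reporter transcripts from transfected HepG2 cells were measured 24 h after dosing, using RT-PCR with capillary electrophoresis of 6-FAM-labelled fragments. The read-out reflects activity of exogenous FXR-Gal4 chimera on GAL4-UAS units, with induction relative to DMSO.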

[3] = ATG_M_06_TRANS: Attagene TRANS-FACTORIAL HepG2 Assay for M06 Transcription Factor (Internal Marker) (AID 2282983; active = hit-call score of the fitted dose curve at least 0.9, where 1 is the maximum;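 also: reporter transcript level by RT-PCR then capillary electrophoresis fluorescence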); settings: HepG2 Attagene TRANS M06 internal marker reporter
Procedure, shortened: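 Background-control reporter readout: after 24 h chemical exposure of transiently transfected HepG2 (GAL4-UAS reporter units), mRNA quantified by RT-PCR with fluorescent labeling and capillary electrophoresis. Gain-of-signal fitting against DMSO baseline.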

[4] = target: Transcriptional activator Myb (Homo sapiens) (UniProt P10242); experiment: ATG_Myb_CIS: Attagene CIS-FACTORIAL HepG2 Assay for human Myeloblastosis (Myb) Proto-Oncogene Transcription Factor (AID 2282986); settings: HepG2 Attagene CIS-FACTORIAL Myb reporter transcription; actives raise or lower the signal
Procedure, shortened: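 HepG2 cells were transiently transfected with cis-regulated multiple reporter transcription units reflecting endogenous Myb activity, then exposed to compound for 24 hours. Reporter mRNA was measured by RT-PCR with capillary electrophoresis; bidirectional fitting versus DMSO baseline.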

[5] = target: Nuclear respiratory factor 1 (Homo sapiens) (UniProt Q16656); experiment: ATG_NRF1_CIS: Attagene CIS-FACTORIAL HepG2 Assay for human Nuclear Respiratory Factor 1 (NRF1) Orphan Gene (AID 2282987); settings: HepG2 NRF1 cis-element reporter, Attagene multiplex; actives raise or lower the signal
Procedure, shortened: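 HepG2 cells transiently transfected with multiple reporter transcription units under cis-regulatory promoter control, so endogenous transcription-factor activity is read. After 24 h compound exposure, reporter mRNA quantified by RT-PCR, fluorescent labelling, HpaI digestion and capillary electrophoresis; bidirectional fitting versus DMSO.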

[6] = ATG_NFI_CIS: Attagene CIS-FACTORIAL HepG2 Assay for human Nuclear Factor I (NFI) (AID 2282989); settings: HepG2 cis-regulatory reporter, NFI response element transcription; actives raise or lower the signal
Procedure, shortened: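 After transient transfection of HepG2 with cis-promoter reporter constructs and 24 h dosing, RNA is reverse-transcribed, amplified, 6-FAM end-labelled and HpaI-digested before capillary analysis. Bidirectional curve fitting against DMSO.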

[7] = target: Myc proto-oncogene protein (Homo sapiens) (UniProt P01106); experiment: ATG_Myc_CIS: Attagene CIS-FACTORIAL HepG2 Assay for human Myelocytomatosis (Myc) Proto-Oncogene Transcription Factor (AID 2282990); settings: HepG2, Attagene cis-reporter transcription factor activity; actives raise or lower the signal
Procedure, shortened: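 Transiently transfected HepG2 cells bearing cis-promoter reporter units for endogenous transcription factors; 24 h exposure. Reporter mRNA measured by RT-PCR, 6-FAM primer extension, HpaI cut and capillary electrophoresis; bidirectional fit relative to DMSO.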

[8] = ATG_NF_kB_CIS: Attagene CIS-FACTORIAL HepG2 Assay for human Nuclear Factor Kappa B (NF-kB) (AID 2282991); settings: HepG2 Attagene cis-factorial NF-kB reporter mRNA; actives raise or lower the signal
Procedure, shortened: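 HepG2 cells transiently transfected with multiplexed cis-element reporter units measuring endogenous transcription factor activity; reporter mRNA read 24 h after dosing by RT-PCR, fluorescent labelling, HpaI digestion and capillary electrophoresis. Bidirectional fit against DMSO baseline.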

[9] = ATG_Oct_MLP_CIS: Attagene CIS-FACTORIAL HepG2 Assay for human Octamer-Binding Transcription Factor (Oct) (AID 2282993); settings: HepG2 Attagene cis-factorial Oct reporter, mRNA; actives raise or lower the signal
Procedure, shortened: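 Cells of the HepG2 line express promoter-controlled reporter sequences whose mRNA levels, after 24 h treatment, are measured by RT-PCR and capillary electrophoresis. Increases and decreases are scored relative to DMSO.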

[10] = target: Cellular tumor antigen p53 (Homo sapiens) (UniProt P04637); experiment: ATG_p53_CIS: Attagene CIS-FACTORIAL HepG2 Assay for human p53 Transcription Factor (AID 2282994); settings: HepG2 p53 cis-element reporter, Attagene mRNA; actives raise or lower the signal
Procedure, shortened: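 Read-out: reporter mRNA by RT-PCR plus capillary electrophoresis with fluorescence detection. Human HepG2 liver cells carried transfected multi-reporter cis-element constructs, dosed 24 h. Gain or loss of signal fitted bidirectionally against DMSO control.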

[11] = BSK_3C_TissueFactor: BioMAP Diversity Plus: 3C Assay for Tissue Factor Biomarker Activity (AID 2282997); settings: BioMAP 3C HUVEC, tissue factor biomarker readout; actives raise or lower the signal
Procedure, shortened: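 Tissue factor on primary human umbilical vein endothelium was read by ELISA 24 h after dosing, gain or loss relative to DMSO. Cytotoxicity ran alongside via SRB (0.1%, TCA-fixed, 560 nm).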

[12] = BSK_3C_uPAR: BioMAP Diversity Plus: 3C Assay for Urokinase-type plasminogen activator receptor (uPAR) Biomarker Activity (AID 2282998); settings: BioMAP 3C HUVEC, uPAR biomarker ELISA; actives raise or lower the signal
Procedure, shortened: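 Endothelial primary cells of human umbilical vein origin received test chemical; 24 h later uPAR was assayed by ELISA. Fitting was bidirectional, DMSO as negative control.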

[13] = BSK_3C_VCAM1: BioMAP Diversity Plus: 3C Assay for Vascular cell adhesion molecule 1 (VCAM1) Biomarker Activity (AID 2282999); settings: BioMAP 3C HUVEC, VCAM1 ELISA, cytokine-stimulated; actives raise or lower the signal
Procedure, shortened: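 HUVEC primary cells, 24 h compound exposure; VCAM-1 by ELISA; gain/loss of signal fitted bidirectionally vs DMSO baseline.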

[14] = BSK_4H_Eotaxin3: BioMAP Diversity Plus: 4H Assay for Eotaxin 3 Biomarker Activity (AID 2283000); settings: primary human endothelial cells (HUVEC); actives raise or lower the signal
Procedure, shortened: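 Human umbilical vein endothelial cells (BSK_4H system) dosed with test chemical; Eotaxin-3 (CCL26) measured by ELISA 24 h after dosing. Bidirectional curve fitting relative to DMSO negative control as baseline.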

[15] = target: human Peroxisome Proliferator-activated Receptor alpha (PPARa), PPARA (gene 5465) (UniProt Q07869); experiment: ATG_PPARa_TRANS: Attagene TRANS-FACTORIAL HepG2 Assay for human Peroxisome Proliferator-activated Receptor alpha (PPARa) (AID 2283001; active = hit-call score of the fitted dose curve at least 0.9, where 1 is the maximum;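 as to AC50: potency for gain of reporter signal over DMSO so agonist or activator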)
Procedure, shortened: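 Transient HepG2 transfection, GAL4-UAS reporters, NR-Gal4 chimeras; 24 h compound exposure. Readout: reporter transcripts by RT-PCR, 6-FAM primer extension, HpaI digest, capillary electrophoresis. Positive direction vs DMSO baseline.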

[16] = target: Oxysterols receptor LXR-beta (Homo sapiens) (UniProt P55055); experiment: ATG_LXRb_TRANS: Attagene TRANS-FACTORIAL HepG2 Assay for human Liver X Receptor beta (LXRb) (AID 2282981; active = hit-call score of the fitted dose curve at least 0.9, where 1 is the maximum); settings: HepG2 Attagene TRANS GAL4-LXRb reporter, mRNA
Procedure, shortened: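 Readout: fluorescent reporter mRNA fragments resolved by capillary electrophoresis after RT-PCR. System: transiently transfected human HepG2, exogenous LXRb-Gal4 chimera driving GAL4-UAS reporter, 24 h dosing. Activity fitted upward against DMSO baseline.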

[17] = target: Hepatocyte nuclear factor 4-alpha (Homo sapiens) (UniProt P41235); experiment: ATG_HNF4a_TRANS: Attagene TRANS-FACTORIAL HepG2 Assay for human Hepatocyte Nuclear Factor 4 alpha (HNF4a) (AID 2282982; active = hit-call score of the fitted dose curve at least 0.9, where 1 is the maximum); settings: HepG2 HNF4a transactivation reporter, mRNA readout
Procedure, shortened: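 Transient MRTU transfection of HepG2, 24 h dosing. Readout: reporter mRNA via RT-PCR + capillary electrophoresis, fluorescence; activity fit upward relative to DMSO control.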

[18] = target: Nuclear receptor subfamily 4 group A member 2 (Homo sapiens) (UniProt P43354); experiment: ATG_NURR1_TRANS: Attagene TRANS-FACTORIAL HepG2 Assay for human Nuclear Receptor Related Protein 1 (NURR1) (AID 2282985; active = hit-call score of the fitted dose curve at least 0.9, where 1 is the maximum); settings: HepG2 Attagene TRANS reporter, mRNA readout
Procedure, shortened: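 Read-out: reporter mRNA induction by RT-PCR plus capillary electrophoresis with fluorescence detection, after 24 h dosing of transfected HepG2 cells. Exogenous NR-Gal4 chimera activity drives GAL4-UAS reporter; activity fitted upward versus DMSO.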

[19] = ATG_NRF2_ARE_CIS: Attagene CIS-FACTORIAL HepG2 Assay for human Nuclear Factor Erythroid 2 Related Factor 2 (NFR2) response to Antioxidant Response Elements (ARE) (AID 2282992); settings: HepG2 Attagene ARE/NRF2 reporter, transcription factor activity; actives raise or lower the signal
Procedure, shortened: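 Readout: reporter mRNA quantified by RT-PCR plus FAM-labelled primer extension, HpaI digestion and capillary electrophoresis, 24 h after dosing transfected HepG2 cells. Gain or loss of signal is fitted bidirectionally against DMSO baseline.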

[20] = ATG_M_32_TRANS: Attagene TRANS-FACTORIAL HepG2 Assay for M32 Transcription Factor (Internal Marker) (AID 2282984; active = hit-call score of the fitted dose curve at least 0.9, where 1 is the maximum;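 also: transcript level of a background control reporter unit measured by RT-PCR and capillary electrophoresis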); settings: HepG2 Attagene TRANS M32 internal marker reporter
Procedure, shortened: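 Read-out: fluorescent reporter cDNA fragments resolved by capillary electrophoresis after RT-PCR of total RNA. Transfected HepG2 cells were exposed to chemical for 24 h. Activity scored in the positive direction relative to DMSO.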

Measured: AC50

Nuclear receptor subfamily 4 group A member 2 (Homo sapiens), sequence (P43354 whole entry, looked up, the tested form may be a part): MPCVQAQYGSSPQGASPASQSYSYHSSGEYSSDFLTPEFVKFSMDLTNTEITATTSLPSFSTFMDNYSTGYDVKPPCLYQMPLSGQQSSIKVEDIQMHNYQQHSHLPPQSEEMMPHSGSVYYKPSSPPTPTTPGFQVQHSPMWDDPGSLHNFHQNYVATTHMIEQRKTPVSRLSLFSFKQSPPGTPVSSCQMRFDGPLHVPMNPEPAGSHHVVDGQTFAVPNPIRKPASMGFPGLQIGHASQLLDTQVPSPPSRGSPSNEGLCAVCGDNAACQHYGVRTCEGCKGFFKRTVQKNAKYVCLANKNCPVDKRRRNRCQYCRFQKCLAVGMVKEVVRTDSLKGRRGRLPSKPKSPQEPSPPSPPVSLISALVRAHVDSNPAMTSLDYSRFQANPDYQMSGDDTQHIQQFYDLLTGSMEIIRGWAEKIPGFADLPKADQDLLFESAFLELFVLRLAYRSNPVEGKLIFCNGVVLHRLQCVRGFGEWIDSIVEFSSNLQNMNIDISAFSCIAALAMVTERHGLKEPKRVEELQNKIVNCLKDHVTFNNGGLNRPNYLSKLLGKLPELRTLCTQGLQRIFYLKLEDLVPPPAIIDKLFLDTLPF
Myc proto-oncogene protein (Homo sapiens), sequence (P01106 whole entry, looked up): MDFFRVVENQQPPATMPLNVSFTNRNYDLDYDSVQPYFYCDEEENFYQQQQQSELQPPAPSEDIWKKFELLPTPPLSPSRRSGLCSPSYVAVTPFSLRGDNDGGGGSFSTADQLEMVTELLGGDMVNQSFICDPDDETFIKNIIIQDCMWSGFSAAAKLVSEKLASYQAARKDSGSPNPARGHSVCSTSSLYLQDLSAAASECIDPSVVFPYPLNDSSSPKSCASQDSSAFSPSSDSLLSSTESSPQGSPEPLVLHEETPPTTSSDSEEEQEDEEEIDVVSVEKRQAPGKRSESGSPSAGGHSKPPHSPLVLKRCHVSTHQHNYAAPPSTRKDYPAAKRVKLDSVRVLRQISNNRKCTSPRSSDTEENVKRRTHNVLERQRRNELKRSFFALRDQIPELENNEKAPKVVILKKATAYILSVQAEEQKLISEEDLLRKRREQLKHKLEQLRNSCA
Nuclear respiratory factor 1 (Homo sapiens), sequence (Q16656 whole entry, looked up): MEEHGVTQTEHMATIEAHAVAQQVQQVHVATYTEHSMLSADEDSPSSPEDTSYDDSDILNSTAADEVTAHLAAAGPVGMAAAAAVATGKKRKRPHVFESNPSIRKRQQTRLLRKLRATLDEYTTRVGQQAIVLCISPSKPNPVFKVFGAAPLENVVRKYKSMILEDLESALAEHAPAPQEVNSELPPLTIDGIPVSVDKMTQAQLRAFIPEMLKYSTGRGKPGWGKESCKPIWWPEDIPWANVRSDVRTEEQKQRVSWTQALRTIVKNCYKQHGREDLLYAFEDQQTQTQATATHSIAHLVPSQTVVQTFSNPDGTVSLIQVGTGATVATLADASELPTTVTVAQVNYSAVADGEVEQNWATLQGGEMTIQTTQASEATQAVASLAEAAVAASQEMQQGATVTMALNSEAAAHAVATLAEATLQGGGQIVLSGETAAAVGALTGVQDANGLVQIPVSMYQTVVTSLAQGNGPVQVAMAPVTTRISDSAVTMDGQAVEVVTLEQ
Bile acid receptor (Homo sapiens), sequence (Q96RI1 whole entry, looked up, the tested form may be a part): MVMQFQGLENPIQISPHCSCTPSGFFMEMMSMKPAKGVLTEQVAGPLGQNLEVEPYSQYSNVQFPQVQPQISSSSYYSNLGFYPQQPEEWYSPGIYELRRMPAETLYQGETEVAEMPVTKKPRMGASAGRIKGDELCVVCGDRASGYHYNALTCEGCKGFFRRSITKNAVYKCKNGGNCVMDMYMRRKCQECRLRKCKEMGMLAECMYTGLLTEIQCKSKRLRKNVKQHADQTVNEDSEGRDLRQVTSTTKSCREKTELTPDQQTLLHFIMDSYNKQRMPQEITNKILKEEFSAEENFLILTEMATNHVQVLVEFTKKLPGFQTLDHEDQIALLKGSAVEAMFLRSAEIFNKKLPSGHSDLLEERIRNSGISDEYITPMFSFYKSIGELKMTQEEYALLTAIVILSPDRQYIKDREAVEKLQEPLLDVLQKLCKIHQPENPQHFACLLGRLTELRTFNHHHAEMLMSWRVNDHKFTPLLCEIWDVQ
human Peroxisome Proliferator-activated Receptor alpha (PPARa), PPARA (gene 5465), sequence (Q07869 whole entry, looked up, the tested form may be a part): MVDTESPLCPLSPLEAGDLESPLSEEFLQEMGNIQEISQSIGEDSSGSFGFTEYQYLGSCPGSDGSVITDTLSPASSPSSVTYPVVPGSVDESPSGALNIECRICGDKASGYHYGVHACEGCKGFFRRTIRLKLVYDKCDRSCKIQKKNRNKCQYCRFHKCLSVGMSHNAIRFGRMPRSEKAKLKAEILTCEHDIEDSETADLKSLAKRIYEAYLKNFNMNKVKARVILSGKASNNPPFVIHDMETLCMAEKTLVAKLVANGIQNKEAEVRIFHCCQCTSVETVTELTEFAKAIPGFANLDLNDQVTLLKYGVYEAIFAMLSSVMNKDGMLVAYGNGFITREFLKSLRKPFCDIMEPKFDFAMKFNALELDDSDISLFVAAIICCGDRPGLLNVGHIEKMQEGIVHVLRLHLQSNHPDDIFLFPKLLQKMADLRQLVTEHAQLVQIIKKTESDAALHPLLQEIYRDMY
Oxysterols receptor LXR-beta (Homo sapiens), sequence (P55055 whole entry, looked up, the tested form may be a part): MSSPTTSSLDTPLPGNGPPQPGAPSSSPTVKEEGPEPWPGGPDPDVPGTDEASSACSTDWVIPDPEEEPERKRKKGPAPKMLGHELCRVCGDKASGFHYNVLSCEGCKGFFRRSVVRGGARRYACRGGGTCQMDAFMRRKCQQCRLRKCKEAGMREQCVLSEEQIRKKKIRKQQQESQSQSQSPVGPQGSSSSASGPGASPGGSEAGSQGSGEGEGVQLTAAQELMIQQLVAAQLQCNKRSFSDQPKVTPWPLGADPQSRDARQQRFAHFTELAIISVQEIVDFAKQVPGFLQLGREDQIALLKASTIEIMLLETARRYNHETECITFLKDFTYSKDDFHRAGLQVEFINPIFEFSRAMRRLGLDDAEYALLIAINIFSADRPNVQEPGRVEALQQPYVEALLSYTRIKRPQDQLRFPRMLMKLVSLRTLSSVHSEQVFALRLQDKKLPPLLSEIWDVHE
Hepatocyte nuclear factor 4-alpha (Homo sapiens), sequence (P41235 whole entry, looked up): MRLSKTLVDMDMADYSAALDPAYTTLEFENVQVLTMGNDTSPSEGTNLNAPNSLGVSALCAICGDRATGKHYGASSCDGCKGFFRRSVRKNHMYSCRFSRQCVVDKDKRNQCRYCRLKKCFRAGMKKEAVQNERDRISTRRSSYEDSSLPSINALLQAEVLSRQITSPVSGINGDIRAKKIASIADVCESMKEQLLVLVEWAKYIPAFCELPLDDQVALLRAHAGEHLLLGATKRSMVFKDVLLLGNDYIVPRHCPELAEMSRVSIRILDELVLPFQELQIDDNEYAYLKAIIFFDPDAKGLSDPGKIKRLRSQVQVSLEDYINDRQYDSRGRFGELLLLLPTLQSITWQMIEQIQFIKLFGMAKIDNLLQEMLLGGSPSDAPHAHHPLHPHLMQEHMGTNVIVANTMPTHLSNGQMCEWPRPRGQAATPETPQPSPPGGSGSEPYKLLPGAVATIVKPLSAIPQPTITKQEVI
Glucocorticoid receptor (Homo sapiens), sequence (P04150 whole entry, looked up, the tested form may be a part): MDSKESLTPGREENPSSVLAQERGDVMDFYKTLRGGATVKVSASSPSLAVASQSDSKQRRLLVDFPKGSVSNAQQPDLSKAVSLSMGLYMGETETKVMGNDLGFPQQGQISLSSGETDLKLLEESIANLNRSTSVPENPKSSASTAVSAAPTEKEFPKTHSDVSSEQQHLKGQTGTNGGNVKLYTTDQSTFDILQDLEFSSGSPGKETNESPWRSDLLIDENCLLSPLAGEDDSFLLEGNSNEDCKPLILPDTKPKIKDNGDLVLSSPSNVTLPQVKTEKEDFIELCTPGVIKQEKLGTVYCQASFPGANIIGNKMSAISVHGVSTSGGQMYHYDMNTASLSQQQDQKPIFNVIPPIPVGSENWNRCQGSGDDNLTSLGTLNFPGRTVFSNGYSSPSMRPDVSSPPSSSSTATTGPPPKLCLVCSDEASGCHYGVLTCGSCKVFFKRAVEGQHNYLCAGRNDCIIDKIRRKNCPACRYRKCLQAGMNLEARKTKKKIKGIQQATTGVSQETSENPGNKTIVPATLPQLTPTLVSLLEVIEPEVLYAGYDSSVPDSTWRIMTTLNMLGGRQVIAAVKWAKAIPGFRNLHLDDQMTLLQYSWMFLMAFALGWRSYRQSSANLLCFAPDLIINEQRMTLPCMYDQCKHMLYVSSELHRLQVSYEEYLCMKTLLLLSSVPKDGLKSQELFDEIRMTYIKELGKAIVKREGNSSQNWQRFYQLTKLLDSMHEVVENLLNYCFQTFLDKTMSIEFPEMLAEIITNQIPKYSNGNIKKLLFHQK
Cellular tumor antigen p53 (Homo sapiens), sequence (P04637 whole entry, looked up): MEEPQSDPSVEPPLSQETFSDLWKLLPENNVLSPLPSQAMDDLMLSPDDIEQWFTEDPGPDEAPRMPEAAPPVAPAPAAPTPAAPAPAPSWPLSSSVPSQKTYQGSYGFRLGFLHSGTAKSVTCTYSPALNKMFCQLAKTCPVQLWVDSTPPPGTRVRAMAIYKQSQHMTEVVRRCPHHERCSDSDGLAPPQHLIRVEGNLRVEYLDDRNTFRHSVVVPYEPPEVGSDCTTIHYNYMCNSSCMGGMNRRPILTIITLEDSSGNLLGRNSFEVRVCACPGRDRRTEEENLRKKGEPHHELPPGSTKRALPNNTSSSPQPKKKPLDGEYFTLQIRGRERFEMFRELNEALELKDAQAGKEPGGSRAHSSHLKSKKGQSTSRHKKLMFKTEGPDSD

CCCCCCC(CCCCCCCCCCC(=O)OCC(COC(C)=O)OC(C)=O)OC(C)=O (configuration not stated)
active: [15] 13.8 µM
not listed: [16] | [17] | [18] | [19] | [20]
inactive: all other assays above

C=CCCCCCCCCCCCC
not listed: [2] | [3] | [15] | [20]
inactive: all other assays above

CS(=O)(=O)c1ccc([C@@H](C[C@H]2CCC(=O)C2)C(=O)Nc2cnccn2)cc1Cl
not listed: [2] | [19]
inactive: all other assays above

Nc1nc(Cl)nc2c1ncn2[C@H]1C[C@H](O)[C@@H](CO)O1
active: [8] 16.9 µM | [11] 0.494 µM | [15] 66.5 µM
not listed: [17] | [18] | [19] | [20]
inactive: all other assays above

O=C(O)CN(CC(=O)O)CC(=O)O
active: [4] 0.386 µM
not listed: [16] | [19]
inactive: all other assays above

COC(=O)CCCC(=O)OC
not listed: [15] | [16] | [20]
inactive: all other assays above

CCN(CC)CCOc1ccc(C(=C(Cl)c2ccccc2)c2ccccc2)cc1
active: [2] 14.8 µM | [4] 14.5 µM | [5] 14.7 µM | [6] 14.8 µM | [9] 7.1 µM | [11] 13.5 µM | [12] 6.51 µM | [13] 13.8 µM | [14] 12.4 µM
inactive: [1] | [2] | [16] | [17] | [3] | [20] | [4] | [5] | [6] | [7] | [8] | [9] | [15]

CCCCCCC(C=O)=Cc1ccccc1
inactive: [1] | [2] | [16] | [17] | [3] | [20] | [18] | [4] | [5] | [6] | [7] | [8] | [9]
active: [6] 60 µM | [19] 27.8 µM and 41 µM | [9] 159 µM | [11] 27.4 µM | [12] 36.6 µM | [13] 35.6 µM | [14] 36.6 µM | [15] 27.2 µM and 15.8 µM

NCCOCCOCCN
not listed: [2] | [17] | [19]
inactive: all other assays above

C=CCc1ccc(OC)c(OC)c1
not listed: [16] | [18] | [20]
inactive: all other assays above

CC(=O)OCC(COC(C)=O)OC(C)=O
not listed: [2] | [10] | [15] | [18] | [20]
inactive: all other assays above

CC(N)=O
not listed: [2] | [8] | [10] | [17]
inactive: all other assays above

CCCCC(CC)CO (configuration not stated)
not listed: [20]
inactive: all other assays above

Oc1ccccc1O
active: [19] 13.1 µM | [9] 31.1 µM | [11] 2.96 µM | [13] 2.17 µM
not listed: [2] | [3] | [8] | [16] | [17]
inactive: all other assays above
